This note sets out measurements from ChEMBL document CHEMBL3988442, “University of Dundee, Small-Polar-MMV Screening Library” (2021).

Assay [1] addresses T1, Aspartate--tRNA(Asp/Asn) ligase (Mycobacterium tuberculosis (strain ATCC 25618 / H37Rv)) (UniProt P9WFW3).
T1 sequence (whole entry): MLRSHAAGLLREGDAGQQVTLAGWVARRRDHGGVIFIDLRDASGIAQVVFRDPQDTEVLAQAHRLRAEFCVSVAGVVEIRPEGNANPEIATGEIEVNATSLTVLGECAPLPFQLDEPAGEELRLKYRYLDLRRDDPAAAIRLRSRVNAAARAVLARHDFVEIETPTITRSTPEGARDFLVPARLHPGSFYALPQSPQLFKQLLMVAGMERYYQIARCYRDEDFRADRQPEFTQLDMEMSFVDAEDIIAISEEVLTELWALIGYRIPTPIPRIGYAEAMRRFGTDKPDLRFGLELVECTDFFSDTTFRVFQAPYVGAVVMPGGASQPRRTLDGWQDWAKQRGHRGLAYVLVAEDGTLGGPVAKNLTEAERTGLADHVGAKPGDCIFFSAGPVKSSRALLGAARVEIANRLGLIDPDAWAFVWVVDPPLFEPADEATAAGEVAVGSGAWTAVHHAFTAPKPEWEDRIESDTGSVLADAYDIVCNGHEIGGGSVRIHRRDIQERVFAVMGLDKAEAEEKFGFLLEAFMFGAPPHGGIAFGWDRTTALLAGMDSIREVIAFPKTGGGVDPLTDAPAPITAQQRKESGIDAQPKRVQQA
Description: Assay for Asp RNA synthetase-1 from Mycobacterium tuberculosis. It is filed as functional. The arrangement: scale not given: direction of the effect not stated beside the values. As to conditions: 30 µM.

Assay [2] concerns the target Shiga toxin 2 (Escherichia coli O157:H7) (UniProt P09385+P09386). Description: E. coli 0.157:H7 Shiga Toxin SOP - stx2 screening assay. The arrangement: scale not given: direction of the effect not stated beside the values. It is filed as functional. The following applies: 30 µM.

In the case of `Cc1nnc2n1CCN(Cc1ncc(-c3ccc(Cl)cc3)o1)C2`, the Percent Effect in assay [1] is -2.3%; in assay [2], 25.1%.

`Cc1nn(C)c2cnn(C(C)C(=O)NCc3cccnc3)c12` (stereo not given): the Percent Effect in assay [1] was -7.38%; in assay [2] it was -21.6%.

For the molecule `COCC(=O)N1CCC2(CC1)CC(CC(=O)NC1CC1)c1ccccc12` (stereo not given), the Percent Effect in assay [1] was -1.39%; in assay [2], 9.56%.

With `Cc1cc(NC(=O)CN2CCOC(Cn3cccn3)C2)n(C)n1` (stereo not given), the results for the Percent Effect in assay [1] and in assay [2] were -3.92% and -12.8%, respectively.

As to `CCCOCC(=O)NC1CCc2nc(C)cn2C1` (stereo not given), the Percent Effect is 1.62% in assay [1] and 7.61% in assay [2].

For `Cc1nc(C)n(CC2CN(Cc3cccnc3)CCO2)n1` (stereo not given), the Percent Effect was 5.17% in assay [1] and 26.5% in assay [2].

Turning to `Cc1cc(C)n(C2CCCN(C(=O)c3cnc4onc(C)c4c3)C2)n1` (stereo not given), the figures for the Percent Effect in assay [1] and in assay [2] were -0.75% and 15.8%, respectively.

With `Cc1nn(C)c(C)c1NC(=O)CN1CCCC1c1noc(C2CC2)n1` (stereo not given), the Percent Effect is 5.58% in assay [1] and -27.4% in assay [2].

For `O=C(c1ccc(F)cc1)N1C[C@@H]2OCCN(c3ncccn3)[C@@H]2C1`, the Percent Effect in assay [1] is -0.874%; in assay [2] it was -4.11%.

For `CC1=N[C@@]2(CC[C@@H]3CN(Cc4ccccc4F)C[C@@H]32)C(=O)N1CC1CC1`, the values for the Percent Effect in assay [1] and in assay [2] were -6.8% and -2.95%, respectively.

In the case of `COc1c(CNCc2ccc(CN(C)C)cc2)c(C(C)C)nn1C`, the Percent Effect in assay [1] is 0.7%; in assay [2], 16.1%.

For the molecule `Cc1nc(-c2ccccc2)n(CC(=O)N(C(C)C)C(C)C)n1`, the Percent Effect in assay [1] worked out at 4.15%; in assay [2] it was 23.2%.

Turning to `CCNc1cc2c(nn1)CCN(C(=O)c1ccc3cc[nH]c3c1)C2`, the values for the Percent Effect in assay [1] and in assay [2] were 2.23% and -3.04%, respectively.

With `N#Cc1cccc(S(=O)(=O)N2CCCCC2CCN2CCCC2=O)c1` (stereo not given), the Percent Effect was -2.87% in assay [1] and -20.4% in assay [2].

On to `Cc1ccc(C)c(C(NC(=O)C2CC2)c2cccnc2)c1` (stereo not given), for which the results for the Percent Effect in assay [1] and in assay [2] were -0.277% and -13.4%, respectively.

In the case of `CCc1nnsc1C(=O)N1CCCN(Cc2nccn2C)CC1`, the results for the Percent Effect in assay [1] and in assay [2] were 1.58% and 15.5%, respectively.

`O=C(NCCN1CCOCC1)c1n[nH]c(=O)c2ccccc12`: the results for the Percent Effect in assay [1] and in assay [2] were -2% and -29.3%, respectively.

Regarding `CCn1cnnc1CNC(=O)N1CCN(Cc2ccccc2)CC1`, the figures for the Percent Effect in assay [1] and in assay [2] were -0.692% and 8.37%, respectively.

On to `Cc1nnc(N2CC[C@H](OCC3CC3)[C@@H](Cc3ccccc3)C2)s1`, for which the figures for the Percent Effect in assay [1] and in assay [2] were 9.93% and -15.5%, respectively.

Take `Cc1nc(C)n(C2CCCN(C(=O)c3ccc4c(c3)COC4)C2)n1` (stereo not given): the results for the Percent Effect in assay [1] and in assay [2] were 0.699% and -16.5%, respectively.

For the molecule `O=C(NCCN1CCCCC1)c1nc(-c2ccc3cc[nH]c3c2)no1`, the Percent Effect was 6.42% in assay [1] and -77.4% in assay [2].

Turning to `CN1CCN(C[C@@H]2OC[C@H]3CN(Cc4ccsc4)CC[C@H]32)CC1`, the results for the Percent Effect in assay [1] and in assay [2] were -4.08% and 3.13%, respectively.

Consider `CCc1[nH]ncc1C(=O)N1CCCN(Cc2cnn(C(C)C)c2)CC1`, for which the Percent Effect in assay [1] was 6.41%; in assay [2], 9.14%.

Take `O=C(NCCCn1cccn1)C1(c2ccc(Br)cc2)CC1`: the Percent Effect in assay [1] is 0.575%; in assay [2], 8.42%.

For `COc1ccc(-n2ccc(C(=O)N3CCN(C)CC3C)n2)cc1` (stereo not given), the Percent Effect in assay [1] was -10.9%; in assay [2] it was -0.158%.

`O=C1NCCN1C1CCCN(Cc2nnc(-c3ccc(F)cc3)o2)C1` (stereo not given): the Percent Effect in assay [1] is -2.77%; in assay [2] it was -40.1%.

In the case of `CC1=Nc2c(c(=O)[nH]n2C2CCCC2)C(c2cccc(O)c2)S1` (stereo not given), the results for the Percent Effect in assay [1] and in assay [2] were 0.174% and 10.3%, respectively.

As for `Cc1nc(-c2ccccc2F)sc1C(=O)N1CCN(C)CC1`, the Percent Effect in assay [1] was 1.4%; in assay [2], -0.463%.

Turning to `Cc1cc(C)n(C2CCCN(C(=O)c3c(C)c(C)n[nH]c3=O)C2)n1` (stereo not given), the Percent Effect in assay [1] is -2.4%; in assay [2] it was 2.19%.

Turning to `O=C(CN1CCC(C(=O)c2cc(F)ccc2F)CC1)NC1CCCC1`, the Percent Effect in assay [1] was -0.27%; in assay [2], -63.4%.

Take `Cc1ccc([C@@H]2CN(C(=O)c3cccnn3)C[C@H]2NC(=O)C2CC2)cc1`: the Percent Effect in assay [1] was -3.85%; in assay [2], 29.5%.

Take `O=C1CC(c2ccncc2)c2c(c(C(=O)O)cn2-c2ccc(F)cc2)N1` (stereo not given): the figures for the Percent Effect in assay [1] and in assay [2] were 2.32% and -17.3%, respectively.

`CS(=O)(=O)NCC1CCCN(C(=O)COCc2ccccc2)C1` (stereo not given): the Percent Effect in assay [1] was -6.12%; in assay [2] it was -16.5%.

Consider `CC(OCC1CC1)C(=O)N1CCCN(Cc2nccn2C)CC1` (stereo not given), for which the Percent Effect in assay [1] is 7.9%; in assay [2], -20.4%.

As for `COc1ccnc(N2CCN(C(=O)c3csc(C(C)C)n3)CC2)n1`, the Percent Effect is -5.15% in assay [1] and -4.83% in assay [2].

As for `CCn1cc2c(n1)C(COC)CN(C(=O)COc1ccccc1C)C2` (stereo not given), the Percent Effect in assay [1] was found to be 2.12%; in assay [2], 3.11%.

`Cc1nc(CN2CCC(CNC(=O)Nc3ccccn3)CC2)oc1C`: the Percent Effect was 5.15% in assay [1] and -4.66% in assay [2].

As for `O=C(NCCCN1CCCCC1)c1ccc(-n2ccc3ccccc32)s1`, the Percent Effect in assay [1] was 5.58%; in assay [2] it was -90%.

`CC(C)(C)c1nnc(CN2CCCC2c2noc(C3CC3)n2)o1` (stereo not given): the Percent Effect in assay [1] is 0.758%; in assay [2] it was 0.0549%.

In the case of `Cn1cnc(S(=O)(=O)NCCCN2CCOCC2)c1Cl`, the Percent Effect is 3.04% in assay [1] and 18.7% in assay [2].

In the case of `O=C(CCNC(=O)c1ccccc1)Nc1ccncc1`, the Percent Effect was -1.89% in assay [1] and -111% in assay [2].

Take `c1cnc(-c2nc(CN3CCC(c4ccn[nH]4)CC3)cs2)nc1`: the Percent Effect in assay [1] was -0.495%; in assay [2], -11.4%.

For `Cc1n[nH]c(=O)c2c(NC(=O)CN3CCOC(C)C3)oc(C)c12` (stereo not given), the figures for the Percent Effect in assay [1] and in assay [2] were -3.61% and -52.2%, respectively.

`CSC(C)C(=O)N1CCCN(Cc2cscn2)CC1` (stereo not given): the Percent Effect in assay [1] was -6.57%; in assay [2], 25.4%.

As to `CCc1[nH]ncc1C(=O)N1CCCC(n2ccnc2C(C)C)C1` (stereo not given), the Percent Effect turned out to be 4.54% in assay [1] and 5.75% in assay [2].

Consider `Cc1cccc(Nc2nccnc2C2CCCN2CC(=O)N(C)C)n1` (stereo not given), for which the Percent Effect is -7.13% in assay [1] and -29.9% in assay [2].

Consider `CN(C)C(=O)N1CCN(Cc2ccccc2)[C@@H]2CS(=O)(=O)C[C@@H]21`, for which the Percent Effect in assay [1] was 0.569%; in assay [2] it was -3.78%.

For `Cc1cc(N(C)Cc2cc(C)on2)n2nc(C)c(C)c2n1`, the Percent Effect was 1.81% in assay [1] and -20% in assay [2].

On to `O=C(CCc1cccc(F)c1F)N1CCN(Cc2ccco2)CC1`, for which the Percent Effect in assay [1] is 0.502%; in assay [2], -2.83%.

`CN1CC(=O)N(c2cnn(C)c2)CC12CCN(Cc1nccn1C)C2` (stereo not given): the Percent Effect was -3.88% in assay [1] and -23.4% in assay [2].
